In PubChem BioAssay AID602283 (Johns Hopkins Ion Channel Center, 2012) one finds inhibition data, which are given here for 50 molecules.

As usually defined, the inhibition is the change of the read-out against control, counted positive when it falls.

Hit rate of the full screen: of about 1,100 compounds, about 940 (85%) were called active. So high a share suggests a set chosen from earlier hits. These entries were drawn from the full list. Unmarked numbers belong to inactive results.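 Rule for the calls: active = inhibition exceeding 3 SD of buffer-only control wells (cut at about 26% in these data); inactive = the rest.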

The assay is described as follows: M3R calcium signalling without RGS4 expression – cell-based, HEK293 M3R, non-induced RGS4, Fluo-4 calcium, counter-screen for RGS4 activator project, primary screen (AID 602283).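 Note: percent drop in integrated peak-minus-baseline over baseline Fluo4 ratio after carbachol.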 The settings on record: HEK293 M3R non-induced RGS4, Fluo4 calcium flux, at 10 µM, stronger effect = higher value, after carbachol challenge at its EC90. In general terms: The purpose of a counterscreen is to sort out artefacts and off-target activity.
With `N=c1c2c3c(sc2nc2n1CCCCC2)CCCC3`, the inhibition was 55.8% (active).

Turning to `C#CC(CCN1CCCCC1)(OC)c1ccccc1` (stereo not given), the inhibition is 63.8% (active). Under `CN1CCN(C(=O)N2c3ccccc3CCc3ccccc32)CC1` stands 57.3% (active); under `Cc1oc2c(F)c(F)c(F)c(F)c2c1S(=O)(=O)Nc1cccc(C(F)(F)F)c1`, 88.8% (active). Under `COc1ccccc1C(CNC(=O)c1cccc(NS(=O)(=O)c2ccc(Br)cc2)c1)N(C)C` (stereo not given) stands 51.3% (active).

Turning to `Cc1ccc(C)c(N2CCN(C(=O)CCCCCn3c(=S)[nH]c4ccc(N5CCOCC5)cc4c3=O)CC2)c1`, the inhibition was 52.8% (active).

For the molecule `CCCN(CCc1ccccc1)C1CCc2c(O)cccc2C1` (stereo not given), the inhibition was 34.8% (active). `COc1cc(/C=C(\C#N)c2nc3ccccc3[nH]2)ccc1O`: the inhibition was 61.3% (active).

With `CCOC(=O)c1c(NC(=O)NC(C)(C)C)sc2c1CCN(C)C2`, the inhibition was 0% [the number is a placeholder, only the call stands]. On to `CN(C)c1ccc(/C=C2\NC(=S)N(Cc3ccccc3)C2=O)cc1`, for which the inhibition is 62.8% (active).

Regarding `Cc1ccc(N2C(=O)CC(Nc3cccc4ccccc34)C2=O)cc1` (stereo not given), the inhibition is 0% [the number is a placeholder, only the call stands]. Under `O=C(c1cccs1)C1C(c2ccc(Br)cc2)NC(=S)NC1(O)C(F)(F)F` (stereo not given) stands 90.8% (active); under `OCCC1CN(Cc2ccc3nsnc3c2)CCN1C1CCCC1` (stereo not given), 43.8% (active); under `Cc1ccc(OCCCCN2CCCCC2)c(Br)c1`, 0% [the number is a placeholder, only the call stands]. As for `COc1ccc(CN(C)C(=O)c2cc(-c3ccc(C)cc3C)nc3ccccc23)c(OC)c1OC`, the inhibition is 51.3% (active). Under `O=C(CN1CCCCCC1)Nc1ccc(S(=O)(=O)N2CCCCC2)cc1` stands 83.8% (active); under `O=S(=O)(c1ccc(Br)cc1)n1ccc2ccccc21`, 36.8% (active); under `COc1cccc(CNC(=O)CCC2CCCN(Cc3ccc(OC(F)F)cc3)C2)c1` (stereo not given), 83.8% (active). Under `COc1cccc(/C=N/Nc2cc(C)nc(-c3ccccc3O)n2)c1O` stands 85.8% (active); under `CCC1CCCCN1CCCNC(=O)c1cc2c(Cl)nc3ccccc3c2s1` (stereo not given), 71.8% (active). The value for `COc1ccc(CN2CCCC(C(=O)c3ccc(Cl)cc3)C2)cc1Cn1cncn1` (stereo not given) was 68.8% (active); that for `Cc1cccc(-c2nc3ccc(C(=O)NCCN4CCN(C)CC4)cc3nc2-c2cccc(C)c2)c1` was 93.8% (active). As for `CCC1C=C(c2ccccc2)C=CN=C1N(CC)CC` (stereo not given), the inhibition was 83.8% (active). For the molecule `CCOc1ccc(C(CC(=O)O)NC(=O)COc2ccccc2)cc1` (stereo not given), the inhibition was 0% [the number is a placeholder, only the call stands]. Regarding `Cc1ccc(SCC(=O)c2cc(C)c(OC(=S)N(C)C)c(C)c2)cc1`, the inhibition was 42.8% (active). As to `Cc1nc(N2CCN(c3ccccn3)CC2)c2c(C)c(C(=O)Nc3ccc(F)cc3)sc2n1`, the inhibition was 72.8% (active). The value for `CCCCCC(O)(CCN1CCCCC1)c1ccccc1` (stereo not given) was 95.3% (active); that for `CC(C)C(c1nnnn1CCc1ccccc1)N1CCN(C(=O)c2ccco2)CC1` (stereo not given) was 25.8% (active). The value for `CN(C)CCOc1ccc(Cl)cc1C(C)(C)C` was 47.8% (active); that for `Cc1cc2oc3ccc(NCCC4CCCN4C)cc3c(=O)c2cc1C` (stereo not given) was 87.8% (active). Regarding `O=C(Cn1c(N2CCN(C/C=C/c3ccccc3)CC2)nc2ccccc21)c1ccccc1`, the inhibition was 91.8% (active). The value for `Cc1ccc(OS(=O)(=O)c2ccc(-c3csc(C)n3)s2)c(C)c1` was 33.8% (active). The value for `COC(=O)c1ccc(CN2CCC(CO)(Cc3ccc(OC)cc3)CC2)cc1` was 70.8% (active); that for `CN(C)S(=O)(=O)N1CCC(Oc2cccc(C(=O)NCCCC3CCCC3)c2)CC1` was 61.8% (active); that for `COc1ccc(C(=O)NC2CCCc3c2cnn3-c2cccc(C)c2C)c(OC)n1` (stereo not given) was 64.8% (active). `Cc1nn(C)cc1N1C(=O)c2cccc3c(N)ccc(c23)C1=O`: the inhibition was 101% (active). The value for `Cc1ccccc1C(OCCN(C)C)C1CCCCC1` (stereo not given) was 95.3% (active); that for `CCOC(=O)C1=C(NC(=S)NC(=O)c2ccccc2)c2ccccc2CC1(C)C` was 61.3% (active).

With `COc1ccc(C(=O)Nc2nc(-c3ccc(S(=O)(=O)N4CCOCC4)cc3)cs2)cc1`, the inhibition is 36.3% (active). Under `Oc1ccccc1N1CCN(c2ncnc3sc(-c4ccccc4)cc23)CC1` stands 26.3% (active).

For the molecule `S=c1[nH]nc(-c2ccc(Cl)cc2)n1CC1CCCO1` (stereo not given), the inhibition was 0% [the number is a placeholder, only the call stands]. Consider `COc1ccc(/C=C(\C#N)c2c[nH]c3ccccc23)cc1`, for which the inhibition was 70.8% (active).

For the molecule `Cc1cccc(-c2nc(Nc3ccc(O)cc3)c3ccccc3n2)c1`, the inhibition is 35.3% (active). Under `CCc1ccccc1NC(=O)[C@@H]1CCC(=O)N1C1OC(=O)c2c1ccc(OC)c2OC` (stereo not given in full) stands 0% [the number is a placeholder, only the call stands]. In the case of `COc1ccc(-c2cc(C(=O)N(C)Cc3ccccc3)c3ccccc3n2)cc1`, the inhibition was 72.3% (active).

For `Cc1ccc(C)c(N2CCN(C(=O)CCCn3c(=O)c4cccn4c4cccnc43)CC2)c1`, the inhibition is 55.3% (active). With `OC(CN=c1sc2ccccc2n1CC(O)COc1ccccc1)COc1ccccc1` (stereo not given), the inhibition was 92.8% (active). Regarding `Cc1ccnc(SCCn2c(N(C)Cc3ccccc3)nc3c2c(=O)n(C)c(=O)n3C)n1`, the inhibition is 28.3% (active). Turning to `CCc1c(C)sc(NC(=O)c2ccc(Br)o2)c1C(=O)OC`, the inhibition was 0% [the number is a placeholder, only the call stands].

For the molecule `COc1cccc(-c2cc3nc4c(c(N5CCC6(CC5)OCCO6)n3n2)CCCC4)c1`, the inhibition is 31.8% (active).
